Pf Dd2 inh: P. falciparum Dd2 growth inhibitors, primary screen, SYBR Green fluorescence, single dose replicates; 72 h; hits give low values; activity change, % at 10 µM; hit rate 2.3% among 94,000; in the data active = activity change below about -80%
C diff growth: C. difficile growth inhibitors, primary screen, HTS. Clostridium difficile clinical isolate growth, OD600, 24 h; hits give low values. growth activity, negative = inhibition, % at 16 µg/mL (by protocol). hit rate 0.25% among 86,000;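 active = mean growth activity at or below -80% and every replicate also at or below -80%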
Hits are given with their value; . = inactive; / = not tested or not shown. An excerpt weighted towards active compounds, which were near 2.3% of everything screened.

SMILES | Pf Dd2 inh | C diff growth
CCNC(=O)C[C@@H]1CC[C@H]2[C@H](COc3ccc(NC(=O)Nc4ccccc4F)cc3C(=O)N2C)O1 | . | .
C[C@@H]1CN([C@@H](C)CO)S(=O)(=O)c2ccc(/C=C/c3ccccc3)cc2O[C@H]1CN(C)C(=O)Nc1ccc(F)cc1 | . | .
C[C@H](CO)N1C[C@H](C)[C@H](CN(C)C(=O)[C@H](C)c2ccccc2)OCc2ccccc2-c2c(n(C)c3ccccc23)C1=O | -91 | .
CCCN(C)C[C@H]1OCCCC[C@H](C)Oc2ccc(NS(=O)(=O)c3ccc(C)cc3)cc2C(=O)N([C@H](C)CO)C[C@H]1C | -86 | .
Cc1ccc(-c2ccc([C@@H]3[C@@H](CO)N4CCCCN(C(=O)c5ccncc5)C[C@@H]34)cc2)cc1 | . | .
COc1cc(CN2CC3(CN(C(=O)Nc4c(C)noc4C)C3)c3c([nH]c4cc(OC)ccc34)[C@@H]2CO)cc(OC)c1 | -85 | .
C[C@H]1CN([C@@H](C)CO)C(=O)c2cccc(NC(=O)Nc3ccccc3)c2O[C@H]1CN(C)Cc1ccc(C(=O)Nc2ccccc2N)cc1 | . | .
C[C@@H]1CN([C@@H](C)CO)S(=O)(=O)c2ccc(/C=C/c3ccccc3)cc2O[C@H]1CN(C)Cc1cncnc1 | -88.7 | .
COc1ccc2c3c(n(C)c2c1)[C@@H](CO)NCC31CCN(CC2CCCCC2)CC1 | -82.4 | .
CCCN(C)C[C@H]1OCCCC[C@H](C)Oc2ccc(NS(=O)(=O)c3c(C)noc3C)cc2C(=O)N([C@H](C)CO)C[C@H]1C | . | .
C[C@@H]1CN([C@@H](C)CO)C(=O)c2cccc(NC(=O)Nc3ccc4c(c3)OCO4)c2O[C@@H]1CN(C)Cc1ccc(C(=O)Nc2ccccc2N)cc1 | -93 | /
C[C@@H]1CN([C@H](C)CO)C(=O)c2cc(NC(=O)Nc3ccc4c(c3)OCO4)ccc2O[C@@H](C)CCCCO[C@@H]1CN(C)S(=O)(=O)c1ccc(F)cc1 | -84 | .
C[C@H]1CN([C@@H](C)CO)C(=O)c2c(c3ccccc3n2C)-c2ccccc2CO[C@@H]1CN(C)Cc1ccc(C(F)(F)F)cc1 | . | .
C[C@@H]1CCCCO[C@H](CN(C)S(=O)(=O)c2cccs2)[C@H](C)CN([C@@H](C)CO)C(=O)c2cc(NC(=O)NC3CCCCC3)ccc2O1 | -84 | .
CCCNC(=O)N1CC2(CCN(Cc3ccc(F)cc3)CC2)c2c([nH]c3cc(OC)ccc23)[C@H]1CO | . | /
C[C@H]1CN([C@@H](C)CO)C(=O)c2cccc(NC(=O)C3CC3)c2O[C@H]1CN(C)CC1CC1 | . | .
COc1ccc(NC(=O)N(C)C[C@H]2OCc3ccccc3-c3c(n(C)c4ccccc34)C(=O)N([C@H](C)CO)C[C@@H]2C)c(OC)c1 | -86.4 | .
C[C@@H]1CCCCO[C@H](CN(C)Cc2ccc(C(F)(F)F)cc2)[C@@H](C)CN([C@@H](C)CO)C(=O)c2cc(NC(=O)C3CCCCC3)ccc2O1 | -84.6 | .
C[C@H](CO)N1C[C@H](C)[C@@H](CN(C)C(=O)C2CC2)Oc2cc(C#CCN(C)C)ccc2S1(=O)=O | . | .
C[C@@H]1CN([C@@H](C)CO)C(=O)c2cc(NC(=O)NC3CCCCC3)ccc2O[C@@H](C)CCCCO[C@H]1CN(C)C | / | .
Cc1ccccc1-c1ccc([C@@H]2[C@H](CO)N3CCCCN(C(=O)Nc4cccc(F)c4)C[C@@H]23)cc1 | . | -96
COc1ccc(S(=O)(=O)N(C)C[C@@H]2OCCCC[C@@H](C)Oc3ccc(NC(=O)Nc4ccc(F)cc4)cc3C(=O)N([C@@H](C)CO)C[C@@H]2C)cc1 | -81 | .
COc1ccc(CNC(=O)C[C@H]2CC[C@H]3[C@H](COc4ccc(NC(C)=O)cc4C(=O)N3C)O2)cc1 | . | .
Cc1noc(C)c1S(=O)(=O)Nc1ccc2c(c1)CC(=O)N([C@@H](C)CO)C[C@H](C)[C@H](CN(C)S(C)(=O)=O)O2 | . | .
COCC(=O)Nc1ccc2c(c1)[C@H]1C[C@H](CC(=O)O)O[C@H](CO)[C@H]1O2 | . | .
C[C@H](CO)N1C[C@H](C)[C@H](CN(C)S(=O)(=O)c2cn(C)cn2)Oc2ccc(NC(=O)Cc3ccccc3)cc2C1=O | . | /
CN(C)C(=O)c1ccc(-c2ccc(C3[C@H]4CNC[C@@H]3N4C(=O)Nc3cccc(Cl)c3)cc2)cc1 (stereo partly drawn) | . | .
C[C@@H]1CCCCO[C@H](CN(C)C(=O)Nc2ccccc2)[C@@H](C)CN([C@@H](C)CO)C(=O)c2cc(NS(=O)(=O)c3ccc(Cl)cc3)ccc2O1 | -89 | .
Cc1noc(C)c1NC(=O)Nc1ccc2c(c1)C(=O)N([C@H](C)CO)C[C@@H](C)[C@H](CN(C)S(=O)(=O)c1ccccc1)OCCCC[C@H](C)O2 | . | .
C[C@H]1CN([C@@H](C)CO)S(=O)(=O)c2ccc(C#Cc3cccnc3)cc2O[C@H]1CN(C)CC1CC1 | . | /

Source: PubChem (Broad Institute)
